# This is a sample that favours compounds with a hit; in the whole collection about 17% have one here.
# TDP1 cell CPT: qHTS for Inhibitors of human tyrosyl-DNA phosphodiesterase 1 (TDP1): qHTS in cells in presence of CPT | chicken DT40 Tdp1-/-;hTDP1 cells + 20 nM CPT, ATP luminescence, 48 h | AID 686979, 2013 | 420,000 compounds, 12% hits | Potency, µM (highest dose often 46.2 µM), for the others: at the top dose activity change, negative = growth inhibition, most hits filed as inhibitors; note: % is set by controls: 0 for no effect and ±100 for the full control effect; nearly all actives have a fitted effect of over 55% in size
#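 Chicken DT40 Tdp1-/- cells stably complemented with human TDP1 were seeded at 400 cells/well in medium containing 20 nM camptothecin, exposed to pin-transferred compounds, and grown at 37 °C for at least 48 hr. Viability was read as ATP luminescence.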
# TDP1 block: qHTS Assay for Inhibitors of Tyrosyl-DNA Phosphodiesterase (TDP1) | recombinant TDP1, AlphaScreen DNA substrate cleavage | Potency, µM (titrated, usually from 130 µM), for the others: at the top dose activity change, negative = inhibition, actives largely listed as inhibitors | Tyrosyl-DNA phosphodiesterase 1 (Homo sapiens), Q9NUW8 | AID 485290, 2010 | 350,000 compounds, 0.28% hits; note: % is set by controls: 0 for no effect and ±100 for the full control effect; nearly all actives have a fitted effect of over 40% in size
# Target sequence (Q9NUW8 whole entry, looked up): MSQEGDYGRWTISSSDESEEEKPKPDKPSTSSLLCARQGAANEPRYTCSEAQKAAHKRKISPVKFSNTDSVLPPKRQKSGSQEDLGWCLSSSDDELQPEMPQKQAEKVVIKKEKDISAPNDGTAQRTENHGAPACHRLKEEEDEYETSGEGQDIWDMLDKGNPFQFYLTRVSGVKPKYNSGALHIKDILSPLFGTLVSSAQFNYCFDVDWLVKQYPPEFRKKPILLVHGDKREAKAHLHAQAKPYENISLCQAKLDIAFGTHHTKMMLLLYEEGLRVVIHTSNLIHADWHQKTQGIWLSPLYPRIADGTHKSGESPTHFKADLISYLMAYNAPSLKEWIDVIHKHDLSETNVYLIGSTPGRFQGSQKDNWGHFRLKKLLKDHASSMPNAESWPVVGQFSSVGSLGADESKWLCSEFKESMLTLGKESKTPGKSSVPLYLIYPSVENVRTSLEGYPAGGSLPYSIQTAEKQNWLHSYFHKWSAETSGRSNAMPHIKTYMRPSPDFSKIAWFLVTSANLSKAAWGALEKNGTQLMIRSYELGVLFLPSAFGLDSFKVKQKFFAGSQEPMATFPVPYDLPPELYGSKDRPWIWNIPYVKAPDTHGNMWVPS
#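 AlphaScreen read-out: signal falls as enzyme removes the 3' tyrosine-FITC from a 5'-biotinylated DNA oligo (15 nM, 5 min, RT). Enzyme was E. coli-made recombinant Tdp1 at 1 nM, exposed to compound for 15 min beforehand; beads 10 ug/ml, 10 min.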
# TDP1 cell noCPT: qHTS for Inhibitors of human tyrosyl-DNA phosphodiesterase 1 (TDP1): qHTS in cells in absence of CPT | 420,000 compounds, 15% hits | Potency, µM (doses to about 46.2 µM), without a hit: at the top dose activity change, negative = growth inhibition, usual class: inhibitors | DT40 Tdp1-/- hTDP1 cells, no CPT, ATP luminescence, 48 h; note: % is set by controls: 0 for no effect and ±100 for the full control effect; nearly all actives have a fitted effect of over 55% in size
#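 Chicken DT40 Tdp1-/- cells complemented with human TDP1, screened without camptothecin (DMSO vehicle only), 400 cells/well. Compounds pin-transferred, cells incubated at 37 °C for at least 48 hr. Growth read as ATP-dependent luminescence (CellTiter-Glo, 30 min at RT).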
# ClpP mod: qHTS Assay for Activators of ClpP; ATP-dependent Clp protease proteolytic subunit (Bacillus subtilis (strain 168)), P80244; purified B. subtilis ClpP, FRET peptide cleavage, 20 min; Potency, µM (doses to about 57.5 µM), without a hit: at the top dose activity change, negative = active; 340,000 compounds, 1.9% hits; active = well fitted falling curve with a large enough effect; inconclusive = small, poorly fitted or top-dose-only effect; inactive = no such curve, though single readings can be large or run the other way; note: the source files actives as falling curves though it sought activators and does not explain the sign; nearly all actives have a fitted effect of over 65% in size
#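 FRET quenching reversal measured ClpP activation: 10 microg/mL B. subtilis ClpP at pH 8 with the FRET-FV decapeptide, read at 430 nm after 320 nm excitation. The 20-min minus 0-min signal was scaled between DMSO/no-enzyme wells and ADEP (5.8 microM final).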
# Starred values were filed as active, the others as inactive; ? = inconclusive; . = no result given; ! = not confirmed by another sample; [ ] = dose if it differs, or a comment. Unless noted, calls come from the whole dose curve; as a rule, active = well fitted curve in the direction sought with a large enough effect; inconclusive = small, poorly fitted or top-dose-only effect, or another doubt; inactive = no such curve, though single readings can be large; an effect the other way counts as inactive or inconclusive. Potency is the fitted concentration of half-maximal effect.
SMILES,TDP1 cell CPT,TDP1 block,TDP1 cell noCPT,ClpP mod
CCCCCC(C)NC(=O)c1cc(S(=O)(=O)N2CCCCC2)ccc1N1CCOCC1 (stereo not given),?,1%,?,-2%
COCCN1C(=O)c2[nH]nc(-c3ccccc3O)c2C1c1ccc(Cl)c(Cl)c1 (stereo not given),18µM*,12%,9.2µM*,5%
COC(=O)c1c(NC(=O)C2c3ccccc3Oc3ccccc32)sc2c1CCC(C(C)(C)C)C2 (stereo not given),?,2%,?,-14%
CN(c1ccccc1C(=O)NC1CCCCC1)S(=O)(=O)c1ccccc1,-29%,-1%,-12%,3%
O=C1C=CC(=O)N1Cc1ccccc1,1µM*,.,2.3µM*,-5%
CCCCCCCCN1C(=O)[C@H](CC(=O)NCc2cccs2)C[C@@]2(C(=O)OC)CC(C)(C)CC=C12,15µM*,.,8.2µM*,2%
COc1ccc(-c2csc3ncnc(N4CCN(c5cccc(Cl)c5)CC4)c23)cc1,?,2%,16µM*,-28%
COc1ccc(S(=O)(=O)N2CCOCC2)cc1NC(=O)c1cc2ccccc2o1,?,0%,13µM*,.
O=c1c(-c2ccccc2)nc2ccccc2n1C(c1ccccn1)c1nc2ccccc2[nH]1 (stereo not given),?,.,9.2µM*,4%
C=CCNC(=S)N/N=C/c1cn(C)c2ccccc12,?,.,?,-7%
CCC(=O)Nc1nc(CC(=O)Nc2ccccc2)cs1,-13%,0%,-22%,2%
Cn1cccc1-c1cc(C(=O)N/N=C/C=C/c2ccccc2)[nH]n1,?,8%,?,.
CC(=O)c1ccc(Nc2cc(C)nc3ccc(C)cc23)cc1,?,-4%,?,.
O=C(Oc1ccccc1C(=O)Nc1ccccc1)c1ccccc1Br,18µM*,2%,21µM*,-2%
COc1cccc(CN2CCCCC2C(=O)O)c1 (stereo not given),15%,5%,-2%,.
CCN(CC(=O)NCc1cccs1)CC(=O)Nc1ccccc1C,-5%,3%,-24%,1%
CCOC(=O)[C@]1(C(NC(=O)OC)c2cccc(F)c2)CCCC1=O (stereo not given in full),.,1%[21 µM],.,.
Cc1cc(C(=O)Nc2ccc(S(=O)(=O)N3CCOCC3)cc2)ccc1[N+](=O)[O-],?,.,?,1%
COc1ccccc1NC(=O)Nc1nc(CC(=O)N2CCN(c3ccccc3F)CC2)cs1,?,4%,18µM*,.
CC(C)CCn1c(Sc2nc3ccccc3s2)nc2c1c(=O)[nH]c(=O)n2C,?,1%,16µM*,1%
COc1ccc2oc(=O)c(C(=O)NCC3CCCO3)cc2c1 (stereo not given),0%,-2%,-6%,28µM*
CCc1nn2c(=O)cc(CSCC(=O)Nc3ccccc3F)nc2s1,-3%,1%,11%,1%
CC(=O)Nc1cccc(-c2ccnc3c2CC(C)(C(=O)NCc2ccc(F)c(F)c2)O3)c1 (stereo not given),3.7µM*,.,3.7µM*,-17%
CCc1ccc(NC(=O)CSc2ccnc(=O)[nH]2)cc1,5%,5%,-19%,1%
Cc1ccc(NS(=O)(=O)c2ccc(NC(=O)c3ccccc3C(=O)O)cc2)c(C)c1,-1%,.,-1%,.
SMILES,TDP1 cell CPT,TDP1 block,TDP1 cell noCPT,ClpP mod
COc1ccc(CN2CCc3c(c(=O)n4ncc(C(=O)N5CCN(c6ccccc6F)CC5)c4n3C)C2)cc1,18µM*,2%,8.2µM*,4%
O=S(=O)(c1ccc2oc3ccccc3c2c1)N1CCCC1,-23%,-4%,?,-2%
CO/N=C(/C(=O)N[C@@H]1C(=O)N2C(C(=O)O)=C(COC(N)=O)CS[C@H]12)c1ccco1,?,?,11%,.
CCOC(=O)c1scc(-c2ccccc2)c1S(=O)(=O)N1CCN(c2ccc(Cl)cc2)CC1,?,7%,13µM*,2%
NC1=NC[C@H](Cc2ccccc2)N1CCc1cccc(F)c1,13µM*,4%,12µM*,0%
COc1cccc(N2CCN(Cc3nc4scc(-c5ccccc5)c4c(=O)[nH]3)CC2)c1,5.2µM*,3%,5.2µM*,-5%
O=C(NC1CCCCC1)c1cc2c(cc1Cl)N1CCCCCC1=NS2(=O)=O,-1%,-2%,-29%,.
CCN(CC)CCCNC(=O)c1cn(C)c(=O)c2c1c1ccccc1n2C,-1%,.,13%,4%
COc1ccc(C2/C=C\CN(Cc3ccc(N(C)C)cc3)CC(=O)N2Cc2ccc(F)cc2)cc1 (stereo not given),?,11%,?,-1%
O=C(COC(=O)c1ccccc1SCC(=O)NC1CCS(=O)(=O)C1)NC1CCS(=O)(=O)C1 (stereo not given),6%,0%,28%,.
CCc1cccc(NC(=O)C2CCCN2S(=O)(=O)c2ccccc2C(F)(F)F)c1 (stereo not given),?,-6%[0.505 µM],21µM*,1%
O=S(=O)(c1cccc(Br)c1)N1CCN(c2ncnc3scc(-c4ccccc4)c23)CC1,?,.,?,-4%
CC(=O)c1sc(N/N=C/c2cccc(O)c2)nc1C,26µM*,.,12µM*,-18%
O=C(CSc1nc2scc(-c3ccco3)c2c(=O)n1-c1ccccc1)NCC1CCCO1 (stereo not given),-8%,-4%,-10%,-5%
Cc1ccc2sc(N(CCCN(C)C)C(=O)CCS(=O)(=O)c3ccccc3)nc2c1C,2.3µM*,3%,2.6µM*,1%
CCCN(C(=O)CCSc1ccc(F)cc1)c1c(N)n(Cc2ccccc2)c(=O)[nH]c1=O,-2%,-3%,-8%,1%
C/C(=N\Nc1nc(-c2ccccn2)nc2ccccc12)c1ccc(F)cc1,2.6µM*,.,5.8µM*,0%

# Bioassay records: PubChem, National Center for Advancing Translational Sciences (NCATS)
